AmpC inh no detg: blocks E. coli AmpC beta-lactamase in detergent-free assay. P00811. AmpC nitrocefin hydrolysis, absorbance 480 nm, 0.0001% Triton. Potency, µM (titrated, usually from 57.1 µM), hits mostly inhibitors. 0.52% of 330,000 active; also: nearly all actives have a fitted effect of over 20% in size
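AmpC (5.3 nM in the dispensed reagent) in 20 mM phosphate pH 7.0 with 0.01% (detergent screen) or 0.0001% Triton X-100 was preincubated with compounds for 15 min at room temperature. Nitrocefin was then added from an 800 uM solution, and hydrolysis was followed at 480 nm.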
Giardia FBPA inh-1: blocks Giardia fructose-bisphosphate aldolase activity; purified Giardia FBPA; 0.71% of 290,000 active; Potency, µM (series often up to 59.6 µM), most hits filed as inhibitors; A8B2U2; also: nearly all actives have a fitted effect of over 55% in size
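40 nM FBPA preincubated 10 min at RT with compound (up to 57.5 uM final), then substrate plus GAPDH/TPI/NAD/arsenate coupling and diaphorase/resazurin added. Fluorescence read after 20 min at RT, 525/598 nm.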
AmpC detergent: AmpC beta-lactamase inhibition with detergent present | P00811 | AmpC hydrolysis of nitrocefin, absorbance 480 nm, 0.01% Triton | Potency, µM (highest dose often 114 µM), hits mostly inhibitors | 0.041% of 370,000 active | AID 485294; also: nearly all actives have a fitted effect of over 25% in size
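AmpC (5.3 nM in the dispensed reagent) in 20 mM phosphate pH 7.0 with 0.01% (detergent screen) or 0.0001% Triton X-100 was preincubated with compounds for 15 min at room temperature. Nitrocefin was then added from an 800 uM solution, and hydrolysis was followed at 480 nm.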
AMA1-RON2 inh: disrupts binding of P. falciparum AMA1 to RON2; 0.2% of 360,000 active; AID 720542; Potency, µM (highest dose often 58.2 µM), actives largely listed as inhibitors; AlphaScreen AMA1-biotinylated RON2 peptide binding; also: nearly all actives have a fitted effect of over 45% in size
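AMA1 (3D7) with his tag at 25 nM final met compounds first, then biotinylated RON2 peptide at 25 nM; detection used donor plus acceptor beads, 10 µg/mL apiece, read by AlphaScreen after 30 min at room temperature.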
Giardia growth: Giardia lamblia growth inhibition; shares compounds with Giardia FBPA inh-1; Potency, µM (titrated, usually from 57.5 µM), hits mostly inhibitors; 5% of 1,500 active; Giardia lamblia trophozoite growth inhibition; AID 2785;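 also: trophozoites exposed to compound for 48 h at 37 °C; nearly all actives have a fitted effect of over 70% in size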
Mammalian tox: counter-screen for Giardia aldolase inhibitors: mammalian cell toxicity; Potency, µM (top dose mostly 57.5 µM), actives largely listed as inhibitors; shares compounds with Giardia FBPA inh-1; 4% of 1,500 active; AID 2786; mammalian cell viability counter-screen, qHTS;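 also: Chinese hamster ovary cells used as mammalian cytotoxicity surrogate; viability measured as cellular ATP by luminescence; compound exposure lasted 48 h before reading; nearly all actives have a fitted effect of over 60% in size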
Giardia FBPA inh-2: confirmation of Giardia fructose-bisphosphate aldolase inhibitors. shares compounds with Giardia FBPA inh-1. purified Giardia aldolase enzyme activity, qHTS. Potency, µM (highest dose often 57.5 µM), most hits filed as inhibitors. 5% of 1,500 active. AID 2787; also: nearly all actives have a fitted effect of over 45% in size
Rabbit aldolase: rabbit FBP aldolase inhibition by Giardia aldolase hits | AID 2794 | Potency, µM (highest dose often 57.5 µM), usual class: inhibitors | Rabbit muscle FBPA enzyme inhibition, selectivity counter-screen | shares compounds with Giardia FBPA inh-1 | 4% of 1,500 active; also: nearly all actives have a fitted effect of over 60% in size
Target sequence (P00883 whole entry, looked up): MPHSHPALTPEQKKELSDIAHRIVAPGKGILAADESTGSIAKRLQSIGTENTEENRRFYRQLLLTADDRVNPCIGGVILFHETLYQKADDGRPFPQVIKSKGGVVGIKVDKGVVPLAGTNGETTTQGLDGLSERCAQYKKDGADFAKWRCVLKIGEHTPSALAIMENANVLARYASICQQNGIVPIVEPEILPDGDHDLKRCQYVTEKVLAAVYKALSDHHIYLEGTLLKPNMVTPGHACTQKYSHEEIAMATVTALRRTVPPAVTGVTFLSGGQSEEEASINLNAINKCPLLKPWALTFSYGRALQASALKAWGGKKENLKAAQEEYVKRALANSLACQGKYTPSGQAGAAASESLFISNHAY
GAPDH coupling: GAPDH inhibition flagged for Giardia aldolase hits; Potency, µM (series often up to 57.5 µM), hits mostly inhibitors; AID 2795; 6% of 1,500 active; shares compounds with Giardia FBPA inh-1; GAPDH coupling enzyme counterscreen, biochemical, qHTS; also: nearly all actives have a fitted effect of over 55% in size
Each line names hits and unclear results; the compound was inactive in the other large screens (follow-up assays come after a bar, where shown); [ ] = another dose, or the depositor's remark. An excerpt weighted towards active compounds, which were near 1.1% of everything screened. Calls follow the shape of the dose curve; as a rule, active = well fitted curve in the direction sought with a large enough effect; inconclusive = small, poorly fitted or top-dose-only effect, or another doubt; inactive = no such curve, though single readings can be large; an effect the other way counts as inactive or inconclusive.

O=C(Nc1nnc(-c2ccc3c(c2)CCCC3)o1)c1ccccc1	none
CC(C(=O)Nc1ccccc1C(F)(F)F)N1CCN(C)CC1 (centres undefined)	Giardia FBPA inh-1 16µM, AmpC detergent inconclusive, AMA1-RON2 inh inconclusive | Giardia growth inactive[10.4 µM] | Mammalian tox inactive | Giardia FBPA inh-2 inactive | Rabbit aldolase inactive | GAPDH coupling inactive
CC1(C(=O)NC(=S)N(CCC#N)Cc2cccnc2)CC1(Cl)Cl (centres undefined)	Giardia FBPA inh-1 18µM (no result: AMA1-RON2 inh) | Giardia growth inactive[10.4 µM] | Mammalian tox inactive | Giardia FBPA inh-2 inactive | Rabbit aldolase inactive | GAPDH coupling inactive
COc1cc(C2CC(=O)Oc3c(C(CCN4CCOCC4)c4ccc(N(C)C)cc4)c(OC)cc(OC)c32)cc(OC)c1OC (centres undefined)	AMA1-RON2 inh inconclusive
CCCCCc1cc(=O)oc2c(C(CCN3CCCC3)c3ccc4c(c3)OCO4)c(OC)cc(OC)c12 (centres undefined)	none (no result: AmpC inh no detg, AmpC detergent, AMA1-RON2 inh)
COc1ccc(OC)c(Nc2c3c(nc4ccccc24)CCC3)c1	none
Cc1ccc(NC(=O)c2cc(S(=O)(=O)N3CCCCC3)c[nH]2)cc1F	none
COc1ccc(C(CCN2CCCC(C)C2)c2c(OC)cc(OC)c3c(-c4ccccc4)cc(=O)oc23)cc1 (centres undefined)	none
Cc1ccccc1NNC(N)=S	Giardia FBPA inh-1 inconclusive, AmpC detergent inconclusive
CCOCCCNC(=O)C1CCN(S(=O)(=O)N2CCCCC2)CC1	none
S=C(Nc1ccc2nsnc2c1)N1CCCC1	Giardia FBPA inh-1 6.3µM | Giardia growth inactive | Mammalian tox inactive | Giardia FBPA inh-2 inconclusive | Rabbit aldolase inconclusive | GAPDH coupling inconclusive
COC/C=C/C1=CC2=CC(=O)C(C)(OC(=O)c3cnc4ccccc4n3)C(=O)C2=CN1Cc1ccccc1 (centres undefined)	Giardia FBPA inh-1 2.2µM | Giardia growth inactive | Mammalian tox inactive | Giardia FBPA inh-2 inconclusive | Rabbit aldolase inconclusive | GAPDH coupling 25µM
NC(=S)NNc1c(F)c(F)c(F)c(F)c1F	Giardia FBPA inh-1 16µM | Giardia growth inactive[10.4 µM] | Mammalian tox inactive | Giardia FBPA inh-2 inactive | Rabbit aldolase inactive | GAPDH coupling inactive
O=C(CNCc1ccccc1)Nc1cccc(Cl)c1Cl	Giardia FBPA inh-1 16µM, AmpC detergent inconclusive | Giardia growth inactive | Mammalian tox inactive | Giardia FBPA inh-2 inactive | Rabbit aldolase inactive | GAPDH coupling inactive
Cc1no[n+]([O-])c1COc1cccc(/C=N/Nc2nncn2N)c1	Giardia FBPA inh-1 14µM | Giardia growth inactive | Mammalian tox inactive | Giardia FBPA inh-2 18µM | Rabbit aldolase inconclusive | GAPDH coupling 20µM
Clc1ccc(/C=C/c2nc3ccccc3[nH]2)cc1	AmpC detergent inconclusive
O=Cc1ccc2ccc3cccnc3c2n1	none
Cc1ccc(/C=C2\SC(=S)N(CC3CCCO3)C2=O)o1 (centres undefined)	Giardia FBPA inh-1 18µM, AMA1-RON2 inh inconclusive | Giardia growth inactive | Mammalian tox inactive | Giardia FBPA inh-2 inactive | Rabbit aldolase inactive | GAPDH coupling inactive
Nc1ccc(N2CCN(c3ncc(C(F)(F)F)cc3Cl)CC2)c(C(F)(F)F)c1	none (no result: AmpC inh no detg, Giardia FBPA inh-1, AMA1-RON2 inh)
CCC(C)N(C)C1CCN(C(=S)Nc2cccc(SC)c2)CC1 (centres undefined)	Giardia FBPA inh-1 10µM | Giardia growth inactive | Mammalian tox inactive | Giardia FBPA inh-2 inactive | Rabbit aldolase inactive | GAPDH coupling inactive
O=c1[nH]c(CSc2cccc[n+]2[O-])nc2ccccc12	Giardia FBPA inh-1 14µM | Giardia growth inactive[10.4 µM] | Mammalian tox inactive | Giardia FBPA inh-2 inactive | Rabbit aldolase inactive | GAPDH coupling inactive
O=C(NCC1CC1)c1cc2c(c(-c3cccc(-c4ccccc4F)c3)n1)[C@@H](CCO)N(C(=O)CC1CC1)C2	none (no result: AmpC inh no detg, Giardia FBPA inh-1, AmpC detergent)

Screening results from PubChem.
